Where “and” joins values, the source holds several entries; their conditions need not be identical. Identical values can stand only once. Calls of active or inactive are those of the source. Calls come from the whole dose curve.
biological target: Glucocorticoid receptor (Homo sapiens) (UniProt P04150); assay: GR-EFC Redistribution (AID 451); settings: CHO-K1 GR-EFC translocation, beta-gal luminescence, 2 h
Description: NIH Molecular Libraries Screening Centers Network [MLSCN]
NIH Chemical Genomics Center [NCGC]
The glucocorticoid receptor (GR) is a cytoplasmic receptor that belongs to the nuclear receptor family of ligand-dependent transcription factors. Upon glucocorticoid binding to its receptor, the glucocorticoid-GR complex translocates into the nucleus, where it binds as a dimer to specific DNA sequences (glucocorticoid response elements), enhancing or suppressing transcription of a wide variety of glucocorticoid-responsive genes. In addition to their important roles in normal physiology and metabolism, glucocorticoids are administered exogenously as treatments for a wide variety of allergic, autoimmune, and neoplastic conditions. Identification of compounds that modulate aspects of GR signalling would be useful in dissecting glucocorticoid response pathways as well as developing GR modulators with more targeted clinical effects.
Traditionally, GR modulators have been identified using receptor binding or direct transactivation assays. However, assays for glucocorticoid-dependent nuclear translocation can also be used to screen for compounds affecting GR signaling.
Immunocytochemical staining has been used to assay for GR translocation, but is not suitable for high throughout screening due to the multiple reagent addition and wash steps required. Recently, a novel cell-based GR assay in Enzyme Fragment Complementation (EFC) format was developed by DiscoveRx (Fremont, CA). The assay uses EFC of b-galactosidase (b-gal) as an indicator of GR-translocation in engineered CHO-K1 biosensor cells. The enzyme acceptor (EA) fragment of b-gal resides in the nucleus , as designed through the use of a proprietary set of sequence additions and modifications. The small peptide enzyme donor (ED) fragment of b-gal is fused directly to the C-terminus of GR, and is localized in the cytoplasm is the absence of receptor signaling. Upon binding to a GR ligand, the complex translocates to the nucleus, where intact enzyme activity is restored by complementation and b-gal activity is detected. We optimized this GR-EFC assay in homogenous 1536-well plate assay format for high throughput screening.
NCGC Assay Protocol Summary:
CHO-K1 cells stably expressing NLS-enzyme acceptor fragment (EA) of b-gal and GR-enzyme donor (ED) fragment of b-gal were maintained in F12 medium (Invitrogen, Carlsbad, CA) at 37 Celsius degrees under a humidified atmosphere containing 5% CO2 and 95% air. The medium contained 10% FBS, 2 mM L-glutamine, 50 U/ml penicillin 50 ug/ml streptomycin, and 250 ug/ml hygromycin and 500 ug/ml G418 (Invitrogen).
GR-translocation was measured beta-gal enzyme activity using the PathHunter Detection Kit containing cell membrane permeablizing reagent and beta-gal substrate (DiscoveRx, Fremont, CA). All compounds were screened as titrations from 0.6 nM to 46 uM final concentration. The assay was performed in 1536-well format as follows:
5 uL cell suspension (1,000 cells)/well
Incubation at 37 Celsius degrees for two hours
1.25 uL 1X detection buffer from the kit supplied by DiscoveRx
Incubation at room temperature for one hour
Read plate in luminescence mode in ViewLux plate reader (PerkinElmer)
Keywords: NIH Roadmap, MLSCN, MLI, MLSMR, GR-EFC, GREFC, qHTS, NCGC
Potency is the fitted concentration of half-maximal effect.

Sequence of Glucocorticoid receptor (Homo sapiens) (P04150 whole entry, looked up): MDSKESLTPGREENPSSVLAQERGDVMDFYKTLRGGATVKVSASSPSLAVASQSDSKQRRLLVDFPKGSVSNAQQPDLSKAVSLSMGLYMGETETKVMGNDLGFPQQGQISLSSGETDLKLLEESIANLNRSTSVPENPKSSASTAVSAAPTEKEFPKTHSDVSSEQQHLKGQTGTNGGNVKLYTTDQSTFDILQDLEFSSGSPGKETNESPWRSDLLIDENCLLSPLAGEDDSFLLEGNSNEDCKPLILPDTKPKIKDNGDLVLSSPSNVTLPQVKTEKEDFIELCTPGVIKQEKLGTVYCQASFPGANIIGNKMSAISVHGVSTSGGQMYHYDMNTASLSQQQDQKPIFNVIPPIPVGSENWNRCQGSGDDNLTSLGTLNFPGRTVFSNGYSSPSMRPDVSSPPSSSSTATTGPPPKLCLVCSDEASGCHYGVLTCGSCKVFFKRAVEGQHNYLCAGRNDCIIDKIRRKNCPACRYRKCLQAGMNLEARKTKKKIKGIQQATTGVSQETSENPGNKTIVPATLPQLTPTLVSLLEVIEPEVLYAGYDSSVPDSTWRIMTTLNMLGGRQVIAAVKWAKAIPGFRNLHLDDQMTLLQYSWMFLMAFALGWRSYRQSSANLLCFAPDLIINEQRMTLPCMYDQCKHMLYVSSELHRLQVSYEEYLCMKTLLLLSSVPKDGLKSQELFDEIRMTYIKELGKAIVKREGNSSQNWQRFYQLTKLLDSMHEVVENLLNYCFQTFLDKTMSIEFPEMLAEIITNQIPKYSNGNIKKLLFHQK

Potency, inactive:
C[C@H](Oc1ccccc1)C(=O)N[C@@H]1C(=O)N2[C@@H]1SC(C)(C)[C@@H]2C(=O)O > 20.6 µM, COc1ccc([C@@H]2CC(=O)c3c(O)cc(O[C@H]4O[C@@H](CO[C@H]5O[C@@H](C)[C@@H](O)[C@@H](O)[C@@H]5O)[C@@H](O)[C@@H](O)[C@@H]4O)cc3O2)cc1O > 20.6 µM, O=C1C=CC(=O)c2c1ccc1c2ccc2ccccc21 > 20.6 µM, COC(=O)C1=C(C)NC(C)=C(C(=O)OC(C)C)[C@H]1c1cccc2nonc12 > 20.6 µM, CN(C)/N=N\c1nc[nH]c1C(N)=O > 20.6 µM, CC(=O)c1cc2ccccc2oc1=O > 20.6 µM, CCN(CC)CCOC(=O)[C@@H](c1ccccc1)C1CCCCC1 > 20.6 µM, C[N+]1(C)CCC[C@H]1C(=O)[O-] > 20.6 µM, CCCCC[C@H](O)/C=C\[C@@H]1[C@H](O)CC(=O)[C@@H]1CCCCCCC(=O)O > 20.6 µM, Clc1ccc(CC[C@H](Cn2ccnc2)Sc2c(Cl)cccc2Cl)cc1 > 20.6 µM, CN(C)CCOC(=O)[C@@H](c1ccccc1)C1(O)CCCC1 > 20.6 µM, Cc1cccc(C)c1NC(=O)[C@H](C)N > 20.6 µM, CCOC(=O)Oc1c(OC)cc(C(=O)O[C@H]2C[C@H]3CN4CCc5c([nH]c6cc(OC)ccc56)[C@@H]4C[C@H]3[C@@H](C(=O)OC)[C@@H]2OC)cc1OC > 20.6 µM, CC(C)(C)NC[C@H](O)COc1cccc2c1C[C@@H](O)[C@@H](O)C2 > 20.6 µM, CO[C@H]1[C@@H](OC(N)=O)[C@H](O)[C@@H](Oc2ccc3c(O)c(NC(=O)c4ccc(O)c(CC=C(C)C)c4)c(=O)oc3c2C)OC1(C)C > 20.6 µM, O=C(/C=C\c1ccc(O)c(O)c1)O[C@@H]1C[C@](O)(C(=O)O)C[C@@H](O)[C@@H]1O > 20.6 µM, CCC(C)(C)C(=O)O[C@@H]1C[C@H](C)C=C2C=C[C@H](C)[C@@H](CC[C@H]3C[C@@H](O)CC(=O)O3)[C@H]21 > 20.6 µM, COc1cc2c(cc1OC)-c1cc3ccc(OC)c(OC)c3c[n+]1CC2 > 20.6 µM, C[C@H](N)CCCC(C)(C)O > 20.6 µM, Cc1nccn1C[C@@H]1CCc2c(c3ccccc3n2C)C1=O > 20.6 µM, C[C@@H](Cc1cccc(C(F)(F)F)c1)NCCOC(=O)c1ccccc1 > 20.6 µM, COc1cc2ccc(=O)oc2c(O)c1O > 46 µM, CC(=C(CCOP(=O)(O)O)SC(=O)c1ccccc1)N(C=O)Cc1cnc(C)nc1N > 20.6 µM, CNCCC=C1c2ccccc2C=Cc2ccccc21 > 20.6 µM, N[C@H](Cc1cc(I)c(Oc2ccc(O)c(I)c2)c(I)c1)C(=O)O > 20.6 µM, CN1CCCN([C@@H](c2ccccc2)c2ccc(Cl)cc2)CC1 > 20.6 µM, C/C(=C\CNc1ncnc2nc[nH]c12)CO > 46 µM, Clc1cnccn1 > 20.6 µM, C[C@@H]1[C@H](C)CC[C@@]2(C(=O)O[C@H]3O[C@@H](CO[C@H]4O[C@@H](CO)[C@@H](O[C@H]5O[C@@H](C)[C@@H](O)[C@@H](O)[C@@H]5O)[C@@H](O)[C@@H]4O)[C@@H](O)[C@@H](O)[C@@H]3O)CC[C@]3(C)C(=CC[C@H]4[C@@]5(C)C[C@@H](O)[C@@H](O)[C@](C)(CO)[C@@H]5CC[C@@]43C)[C@@H]12 > 20.6 µM, Cc1ncc([N+](=O)[O-])n1C[C@H](O)CCl > 20.6 µM, Cc1c(O)c(=O)n(-c2ccccc2)n1C > 20.6 µM, CC(=O)O[C@@H]1C(=O)[C@@]2(C)[C@H](O)C[C@H]3OC[C@]3(OC(C)=O)[C@@H]2[C@H](OC(=O)c2ccccc2)[C@@]2(O)C[C@H](OC(=O)[C@@H](O)[C@@H](NC(=O)c3ccccc3)c3ccccc3)C(C)=C1C2(C)C (stereo in doubt) > 46 µM and > 20.6 µM, N[C@H](Cc1cc(I)c(Oc2cc(I)c(O)c(I)c2)c(I)c1)C(=O)O > 20.6 µM, CC(=O)S[C@H]1CC2=CC(=O)CC[C@@]2(C)[C@H]2CC[C@@]3(C)[C@H](CC[C@]34CCC(=O)O4)[C@@H]12 > 20.6 µM, CC[C@H]1NC(=O)c2cc(S(N)(=O)=O)c(Cl)cc2N1 > 20.6 µM, Cc1onc(-c2c(Cl)cccc2Cl)c1C(=O)N[C@H]1C(=O)N2[C@H]1SC(C)(C)[C@H]2C(=O)O > 20.6 µM, CO[C@@H]1CC[C@@]2(C)[C@@H](CC[C@@]3(C)[C@H]2CC=C2[C@H]4CC(C)(C)[C@H](O)[C@@H](OC(C)=O)[C@]4(CO)[C@H](O)C[C@]23C)[C@@]1(C)CO (tested in a mixture with another compound) > 20.6 µM

Potency, active:
CC1(C)O[C@@H]2C[C@H]3[C@H]4C[C@H](F)C5=CC(=O)CC[C@]5(C)[C@@H]4[C@H](O)C[C@]3(C)[C@]2(C(=O)CO)O1 0.0188 µM, CC(=O)O[C@]1(C(C)=O)CC[C@@H]2[C@@H]3C=C(C)C4=CC(=O)CC[C@@]4(C)[C@H]3CC[C@]21C 0.0557 µM, CCC(=O)[C@@]1(C)[C@H](C)C[C@@H]2[C@@H]3CCC4=CC(=O)C=C[C@@]4(C)[C@H]3[C@H](O)C[C@]21C 0.00311 µM
